Measured values taken from PubChem BioAssay (NCI).
The panel holds about 79,000 compounds, 15% with a hit somewhere; the sample as a whole holds those more often. Active and inactive are the calls of the source. No stated cut-off is given here; in the data, active means growth inhibition above about 70%; inactive means the rest. Where a SMILES comes first, the peptide text is derived from it.

Experiments:
[1] = NCI Yeast Anticancer Drug Screen. Data for the rad50 strain (AID 155);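 further: 0% = growth of vehicle-only cultures of the same strain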; conditions: S. cerevisiae rad50 strain growth inhibition; at 50.0 µM; stronger effect = higher value
Outline: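 Inhibition values express reduced yeast growth in compound-treated cultures relative to vehicle-treated controls.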

[2] = NCI Yeast Anticancer Drug Screen. Data for the mec2-1 strain (AID 157); conditions: S. cerevisiae mec2-1 strain, at 50.0 µM, stronger effect = higher value
Outline: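 Readout is yeast growth inhibition, normalised to vehicle-treated controls, in the mec2-1 strain exposed to compound.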

[3] = NCI Yeast Anticancer Drug Screen. Data for the sgs1 mgt1 strain (AID 161);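 further: 0% = growth of cultures given vehicle only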; conditions: S. cerevisiae sgs1 mgt1 strain, at 50.0 µM, stronger effect = higher value
Outline: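 Percent growth inhibition was derived by comparing compound-exposed mutant yeast with vehicle-exposed cultures. The strain carries alterations in DNA damage repair.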

[4] = NCI Yeast Anticancer Drug Screen. Data for the cln2 rad14 strain (AID 165);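 further: 0% = growth equal to vehicle treated cultures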; conditions: S. cerevisiae cln2 rad14 strain, at 50.0 µM, stronger effect = higher value
Outline: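 Relative to vehicle controls, growth inhibition of compound-treated cln2 rad14 yeast was recorded.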

[5] = NCI Yeast Anticancer Drug Screen. Data for the bub3 strain (AID 167); conditions: S. cerevisiae bub3 mutant strain, at 50.0 µM, stronger effect = higher value
Outline: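 Steps: expose the mutant yeast strain to compound; grow alongside vehicle-treated cultures; measure growth; express inhibition against the vehicle cultures.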

[6] = NCI Yeast Anticancer Drug Screen. Data for the mlh1 rad18 strain (AID 175); conditions: S. cerevisiae mlh1 rad18 strain growth inhibition; at 50.0 µM; stronger effect = higher value
Outline: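 Test agents were incubated with a yeast strain of defined genotype (DNA damage repair defect). Inhibition of growth was derived by comparison with vehicle-exposed cultures.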

Measured: growth inhibition

Cc1nc(C)c(N2CCN(C#N)CC2)c(=O)[nH]1
inactive: [1] -52.6% | [2] -23.6% | [3] -29.1% | [4] 0.35% | [5] -11.7% | [6] -40.2%

Cc1ccc(C)c2nc3c(C)ccc(C)c3cc12
inactive: [1] 22.5% | [2] 1.4% | [3] 13% | [4] -25.9% | [5] -0.45% | [6] 14.3%

C=Cc1cc2c(cc1O)CC[C@@H]1[C@@H]2CC[C@]2(C)[C@@H](O)CC[C@@H]12
inactive: [1] 17.4% | [2] 17.4% | [3] 36.8% | [4] 29.7% | [5] 22.9% | [6] 36.1%

Clc1ccc(Nc2ncnc3oc(-c4ccccc4)c(-c4ccccc4)c23)cc1
inactive: [1] 6.7% | [2] 13% | [3] 1.3% | [4] -5.05% | [5] -4.1% | [6] 4.65%

c1ccc2c3[n+](ccc2c1)CCC[n+]1ccc2ccccc2c1-3
active: [1] 75.1% | [3] 85% | [6] 79%
inactive: [2] 38% | [4] 60% | [5] 18.3%

O=C1OC(c2ccccc2)=N/C1=C\c1cccc(F)c1
inactive: [1] -18.4% | [2] -18.2% | [3] -23.1% | [4] -6.95% | [5] -16.1% | [6] 6.25%

N#C/C(=C\c1ccco1)C(N)=O
inactive: [1] -11% | [2] -7% | [3] -14.6% | [4] 5.25% | [5] 10.9% | [6] -10.7%

Cc1cc2oc(=O)cc(C(=O)O)c2c(=O)o1
inactive: [1] -15.8% | [2] -9.55% | [3] -13.2% | [4] -17.6% | [5] -8.85% | [6] -16.1%

CC(C)CC(=O)NS(=O)(=O)c1ccccc1
inactive: [1] -6.15% | [2] 5.05% | [3] -3.05% | [4] 5.2% | [5] -17.4% | [6] -22.2%

CS(=O)(=O)CC(O)(c1ccccc1)c1ccccc1
inactive: [1] -21.4% | [2] -2.4% | [3] 9.5% | [4] -13.3% | [5] 1.55% | [6] 28.1%

COc1cc(CN(c2ccccc2C(=O)O)S(=O)(=O)c2ccc(C)cc2)ccc1[N+](=O)[O-]
inactive: [1] 43.9% | [2] 2.65% | [3] 38.2% | [4] -19.6% | [5] -4.5% | [6] 35.6%

Cc1ccc2c(c1)C(c1ccccc1)(c1ccccc1)OC2
inactive: [1] 8.65% | [2] 41.4% | [3] 9.45% | [4] -10.8% | [5] 10.4% | [6] 13.6%

CC1NC(=O)C2CCCN2C(=O)C2CCCN2C(=O)C(C(C)C)NC(=O)C(Cc2ccccc2)NC(=O)C(Cc2ccccc2)NC(=O)C2CCCN2C(=O)C2CCCN2C(=O)C(Cc2ccccc2)NC(=O)C(Cc2ccccc2)NC1=O (configuration not stated) (cyclo(AFFPPFFVPP); configuration not given here)
inactive: [1] 6.65% | [2] -8.5% | [3] -2.35% | [4] 2.8% | [5] 1.25% | [6] 16.6%

CCC(C(=O)NC(C)c1ccc(-c2ccccc2)cc1)c1ccccc1 (configuration not stated)
inactive: [1] 5.1% | [2] 7.55% | [3] 10% | [4] 13.2% | [5] 12.5% | [6] -4.7%

N#CC1(c2nc3ccccc3o2)C(=O)C(=O)N(C2C3CC4CC(C3)CC2C4)C(=O)C1=O (configuration not stated)
inactive: [1] -8.65% | [2] 6.05% | [3] -39.1% | [4] 16.2% | [5] -5.75% | [6] -9.35%

CN1C2CCC1/C(=C/c1cccc3c1OCO3)C(=O)/C2=C\c1cccc2c1OCO2
inactive: [1] 27.8% | [2] 19.8% | [3] 20.4% | [4] -52% | [5] 32.3% | [6] 27.1%

O=C(O)Cn1cc(I)c(=O)c(I)c1
inactive: [1] -40.4% | [2] -43.7% | [3] -7.2% | [4] 3.15% | [5] -10.3% | [6] -28%

O=C1CCC(CC2CCCCC2)CC1
inactive: [1] -6.7% | [2] -3.95% | [3] -2.8% | [4] -58.6% | [5] -17.7% | [6] -12.2%

CCCCCCc1cn([C@H]2C[C@H](O)[C@@H](CO)O2)c(=O)[nH]c1=O
inactive: [1] -5.6% | [2] -5.4% | [3] 7.2% | [4] -12.8% | [5] 3% | [6] 9.15%

COc1cc(C(OC(C)=O)OC(C)=O)c(Cl)c(Cl)c1OC(C)=O
inactive: [1] 16.7% | [2] -2.25% | [3] 9.35% | [4] -5.3% | [5] 12.2% | [6] 18.6%

O=C1c2ccccc2-c2c1cccc2[N+](=O)[O-]
inactive: [1] 48% | [2] 23.9% | [3] 9.55% | [4] -62.5% | [5] -18.3% | [6] 42.5%

O=C(O)c1cc(Br)ccc1[N+](=O)[O-]
inactive: [1] -5.8% | [2] -25.4% | [3] 3.95% | [4] 7.05% | [5] -1.95% | [6] -11%

N#CC1C2CCC(C2)C1CCCN (configuration not stated)
inactive: [1] 18.4% | [2] -8.75% | [3] 6.55% | [4] -81.9% | [5] -8.05% | [6] -13.8%

NC(=O)NNc1ccccc1
inactive: [1] 3.6% | [2] 6.2% | [3] -1.85% | [4] -16.4% | [5] -7.2% | [6] -29.2%

CCCCCC(=O)N1CCCCC1CC (configuration not stated)
inactive: [1] -8.55% | [2] 7.15% | [3] -19.6% | [4] -10.1% | [5] -25.6% | [6] -28.1%

CC1(C)OC(=O)N=C1c1ccc(Br)cc1
inactive: [1] 1.4% | [2] -25.6% | [3] -21.1% | [4] 21.8% | [5] -22% | [6] 15.3%

COc1ccccc1CC(=O)C(O)(C(F)(F)F)C(F)(F)F
inactive: [1] -37.5% | [2] -36.3% | [3] -18.9% | [4] -28.6% | [5] -5.9% | [6] -26.9%

S=c1[nH]nc(COc2cccc3cccnc23)n1-c1ccccc1
inactive: [1] 12.5% | [2] 2.55% | [3] 2.05% | [4] 25.9% | [5] 13.4% | [6] 12.4%

O=C1OC(=O)C2C1C1CCC2C1(c1ccccc1)c1ccccc1 (configuration not stated)
inactive: [1] 22.5% | [2] -0.95% | [3] 31.4% | [4] -4.7% | [5] -0.05% | [6] -2.85%

Cc1ccc(NC(=O)Oc2ccc(Br)cc2)c([N+](=O)[O-])c1
inactive: [1] 20.4% | [2] 16.9% | [3] 16.3% | [4] 16.3% | [5] 11.3% | [6] 13.8%

Cc1nc2ccccc2o1
inactive: [1] 19.9% | [2] 39.5% | [3] 13.1% | [4] 14.9% | [5] -1.6% | [6] -10.4%

CCc1ccc(C(O)C(=O)O)cc1 (configuration not stated)
inactive: [1] 4.6% | [2] 7.95% | [3] -1.6% | [4] 3.85% | [5] -2.7% | [6] -3.75%

CC(C(c1ccccc1)C(Br)C(=O)c1ccccc1)[N+](=O)[O-] (configuration not stated)
active: [1] 96.5% | [2] 93.2% | [3] 95% | [4] 87.3% | [5] 96.5% | [6] 94.7%

CC(C)C(C)(C)C(N)=O
inactive: [1] -4.5% | [2] -0.95% | [3] -9.1% | [4] 13.9% | [5] 19.6% | [6] 0.95%

COc1ccc2c(NCCCCCCNc3c4ccccc4nc4cc(OC)ccc34)c3ccccc3nc2c1
active: [1] 89.9% | [2] 91.6% | [3] 92.5% | [4] 87.5% | [5] 91.5% | [6] 89.7%

CCC1C(=O)OCc2c1cc1n(c2=O)C(CC)c2c-1nc1ccccc1c2Cl (configuration not stated)
inactive: [1] 57.4% | [2] 14.6% | [3] 8.15% | [4] -28.3% | [5] -2.95% | [6] 4.55%

COc1cc2c(cc1C(C)c1ccc(OCc3ccccc3)cc1)OCO2 (configuration not stated)
inactive: [1] -1.3% | [2] -1.1% | [3] -8.6% | [4] -13.1% | [5] 0% | [6] 9.65%
